Test results taken from PubChem BioAssay AID1456 (Vanderbilt High Throughput Screening Facility, 2008).
In all, about 190,000 compounds went through this assay and about 4,100 (2.2%) were called active.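 How the source made its calls: active means thallium flux slope and its plate-corrected score both differing from the plate sample mean at a set confidence after two filtering rounds, in either direction; inactive means the rest.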 For the sample, actives were picked, then their nearest neighbours and some compounds at random.

What follows are compounds tested against Solute carrier family 12 member 5 (Homo sapiens) (UniProt Q9H2X9) (assay: modulation of human KCC2 ion transport – cell-based, HEK293 KCC2, FluoZin-2 fluorescence, MLSMR, primary screen (AID 1456;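 further: slope of fluorescence scaled to starting intensity during 10 to 20 s after thallium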)). Details: KCC2 cells, thallium flux FluoZin-2 fluorescence; at 10 µM.
Sequence of Solute carrier family 12 member 5 (Homo sapiens) (Q9H2X9 whole entry, looked up): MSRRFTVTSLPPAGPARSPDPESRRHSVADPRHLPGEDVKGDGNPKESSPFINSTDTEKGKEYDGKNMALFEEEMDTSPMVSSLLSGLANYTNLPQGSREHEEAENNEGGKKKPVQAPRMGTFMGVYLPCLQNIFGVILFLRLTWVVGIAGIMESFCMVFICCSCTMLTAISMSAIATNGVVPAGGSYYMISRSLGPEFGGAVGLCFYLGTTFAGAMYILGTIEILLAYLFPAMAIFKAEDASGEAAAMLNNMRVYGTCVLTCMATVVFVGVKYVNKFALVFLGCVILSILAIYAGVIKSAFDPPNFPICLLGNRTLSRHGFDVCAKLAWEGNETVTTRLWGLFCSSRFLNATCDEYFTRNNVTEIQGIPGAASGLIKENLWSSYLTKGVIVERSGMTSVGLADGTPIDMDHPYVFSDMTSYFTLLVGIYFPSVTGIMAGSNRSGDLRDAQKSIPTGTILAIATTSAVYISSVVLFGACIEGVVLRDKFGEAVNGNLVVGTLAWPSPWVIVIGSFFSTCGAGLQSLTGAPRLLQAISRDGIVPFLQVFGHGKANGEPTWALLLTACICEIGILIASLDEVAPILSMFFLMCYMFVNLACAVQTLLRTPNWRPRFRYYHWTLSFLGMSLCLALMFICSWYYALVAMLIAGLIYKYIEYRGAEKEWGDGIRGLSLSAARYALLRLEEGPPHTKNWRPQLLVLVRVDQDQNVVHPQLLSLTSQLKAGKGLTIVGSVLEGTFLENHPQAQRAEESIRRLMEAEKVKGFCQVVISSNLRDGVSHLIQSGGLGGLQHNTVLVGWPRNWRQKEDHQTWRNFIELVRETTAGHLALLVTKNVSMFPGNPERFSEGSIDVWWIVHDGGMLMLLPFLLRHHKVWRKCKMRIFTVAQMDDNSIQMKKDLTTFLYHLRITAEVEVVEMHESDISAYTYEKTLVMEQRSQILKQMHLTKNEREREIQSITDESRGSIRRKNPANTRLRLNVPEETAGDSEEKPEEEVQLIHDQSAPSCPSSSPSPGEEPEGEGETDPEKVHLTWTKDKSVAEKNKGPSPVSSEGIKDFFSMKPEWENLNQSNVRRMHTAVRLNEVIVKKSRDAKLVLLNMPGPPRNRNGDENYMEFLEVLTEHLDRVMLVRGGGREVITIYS

Structure (SMILES)	B-score of Tl+ flux slope (higher = more flux/activation; lower = inhibition)
Cc1ccc(S(=O)(=O)/N=C(/NC(=S)Nc2c(C)n(C)n(-c3ccccc3)c2=O)c2ccccc2)cc1	-0.219 (inactive)
Cc1nnsc1C(=O)NCc1c(F)cccc1Cl	0.221 (inactive)
O=C(Nc1ccccc1)c1ccc2c(c1)OCO2	1.15 (inactive)
C[C@@H](C(=O)N1CCNCC1)n1cc(CCC(=O)O)nn1	1.43 (inactive)
CCOC(=O)C1CCCN(C(=O)/C=C/c2ccc(OC)cc2)C1 (centres undefined)	-0.769 (inactive)
Cc1ccc(/C=C/C(=O)O)cc1S(=O)(=O)N1CCC(Cc2ccccc2)CC1	-2.01 (inactive)
C/C(=N\Nc1cccc(C(=O)O)c1)c1ccc2c(c1)Nc1ccccc1S2	-3.29 (inactive)
Cn1cc(CCC(=O)NCc2ccc3c(c2)OCO3)c2ccccc21	-1.1 (inactive)
Cc1ccc(-c2nc(C#N)c(NCCCn3ccnc3)o2)cc1	-0.3 (inactive)
CCCc1nc2c(c(=O)c3ccccc3n2C)c(=O)n1-c1cc(C)cc(C)c1	-2.43 (inactive)
Cc1cc(=O)[nH]c(SCC(=O)Nc2ccc(Br)cc2)n1	1.17 (inactive)
CCOC(=O)Cc1cc(=O)[nH]c(/N=C(\N)Nc2ccc(OC)cc2)n1	-0.288 (inactive)
O=C(Nc1ccc(N2CCN(C(=O)c3ccccc3)CC2)c(Cl)c1)c1cccnc1	1.08 (inactive)
CC1=CC(C)(C)NC(=S)N1NC(=O)c1ccccc1Cl	1.28 (inactive)
COc1ccc(NC(=O)COC(=O)c2ccc(NS(=O)(=O)/C=C/c3ccccc3)cc2)cc1	4.56 (active)
CC(C)C1Nc2c(C(=O)O)cccc2C(Nc2ccccc2C(=O)O)C1(C)C (centres undefined)	-7.13 (active)
O=C(Cc1ccccc1)Nc1c(Cl)ccc2nsnc12	0.0149 (inactive)
CC(=O)N(OCc1ccc(OC(C)C)c(Cl)c1)C(C)=O	0.219 (inactive)
CCn1c(O)c(N=NC(=O)c2cccc(S(=O)(=O)N3CCCCC3)c2)c2ccccc21	-0.0952 (inactive)
CCCOC(=O)CC1C(=O)NCCN1Cc1ccc(F)cc1 (centres undefined)	-4.12 (active)
CCNC(=S)N1CCN(CCN=CC2=C(O)CC(C)(C)CC2=O)CC1	-0.763 (inactive)
Cc1cccc(OCC(=O)NC(=S)Nc2ccccc2N2CCOCC2)c1	8.7 (active)
CCN(CC)c1ccc(NC(=O)C2CCC(CNc3c(N4CCCC4)c(=O)c3=O)CC2)c(C)c1 (centres undefined)	1.27 (inactive)
Cc1cccc(CSc2nc3c(c(=O)n2C)SCC3)c1	-0.478 (inactive)
CCN1CCN(c2nc(Nc3cccc(F)c3)nc(N)c2[N+](=O)[O-])CC1	-0.953 (inactive)

Structure (SMILES)	B-score of Tl+ flux slope (higher = more flux/activation; lower = inhibition)
O=C(Nc1ccc2oc(-c3ccc4ccccc4c3)nc2c1)c1cccs1	0.746 (inactive)
O=C(CSc1nnnn1-c1ccc(O)cc1)c1ccc(F)cc1	-0.119 (inactive)
Cc1ccc(SCc2c(C(=O)N/N=C/C3CC=CCC3)nnn2-c2nonc2N)cc1 (centres undefined)	-0.374 (inactive)
Cc1cccc(C)c1NC1=NC(=S)N(c2ccc(N(C)C)cc2)C1(C)C	4.28 (active)
O=[N+]([O-])c1ccc(N=Cc2c(O)ccc3ccccc23)cc1	-0.766 (inactive)
Cc1cc(C(=O)OCC(=O)Nc2nccs2)c2ccccc2n1	-0.12 (inactive)
CCOc1ccc(NC(=O)CN(C)CC(=O)Nc2cccc(Cl)c2C)cc1OCC	-5.58 (active)
O=S(=O)(c1ccc(Cl)cc1)N1CCCN(c2ccc(C(F)(F)F)cn2)CC1	-0.0306 (inactive)
Cc1cc(N)n(-c2ccc(S(=O)(=O)N3CCCC3)cc2[N+](=O)[O-])n1	-0.0325 (inactive)
CC(C)C(NC(=O)c1ccc(Cl)cc1)C(=O)O (centres undefined)	1.28 (inactive)
Cc1ccc(C(=O)NC(=S)Nc2ccccc2C)cc1	26.9 (active)
COc1ccc(NC(=O)CCN2C(=O)/C(=C/c3ccc4c(c3)OCO4)SC2=S)cc1	-1.33 (inactive)
O=C(Nc1cn(-c2ccccc2)nc1-c1ccccc1)c1ccccc1	-1.74 (inactive)
Cc1ccc(-n2c(O)c(C=Nc3ccc(S(=O)(=O)Nc4ncccn4)cc3)c3ccccc3c2=O)cc1C	-0.0402 (inactive)
Cc1ccc(-c2nnn(CC(=O)N(Cc3ccco3)C(C(=O)NC(C)(C)C)c3ccncc3)n2)o1 (centres undefined)	-1.04 (inactive)
CCOC(=O)NNC(=O)c1ccc(Cl)cc1	0.095 (inactive)
Cc1ccc(N=Cc2c(O)n(-c3nccs3)c(=O)c3ccccc23)c(C)c1	-6.91 (active)
COC(=O)c1scc(C)c1NC(=O)CSc1ccc(Cl)cc1	-1.21 (inactive)
CC(C)(C)c1cc(C(=O)NN)n(Cc2ccc(Cl)cc2Cl)n1	-0.315 (inactive)
Cc1cs/c(=N\N=C\c2ccc(O)cc2)n1Cc1ccco1	-4.66 (active)
O=C(c1ccc(OC2CCN(C(=O)c3cccnc3)CC2)cc1)N1CCCCCC1	0.182 (inactive)
O=C(NNS(=O)(=O)c1ccccc1C(F)(F)F)c1cc2ncc(C(F)(F)F)cc2s1	-0.726 (inactive)
S=c1[nH]nc(-c2cc(-c3ccsc3)n[nH]2)n1-c1ccccc1	-0.815 (inactive)
COc1ccccc1OCC(=O)O/N=C(\N)c1ccccn1	0.265 (inactive)
Nc1nc(NCC2CCCO2)nc(Nc2ccccc2F)c1[N+](=O)[O-] (centres undefined)	0.249 (inactive)

Structure (SMILES)	B-score of Tl+ flux slope (higher = more flux/activation; lower = inhibition)
CC(C)n1cnc2c(Nc3cccc(Cl)c3)nc(N(CCO)CCCO)nc21	-2.56 (active)
COc1ccc(-c2onc(C)c2-c2ccc3c(c2)OCCO3)c(O)c1	0.0687 (inactive)
CCOC(=O)c1c(C)oc(C)c(C(=O)OCC)c1=O	-0.18 (inactive)
O=c1c2c3c(sc2n(CCN2CCCC2)c(=O)n1Cc1ccccc1)CCCCC3	-0.146 (inactive)
O=C(COC(=O)c1ccc(S(=O)(=O)Nc2ccccc2)cc1)NCC1CCCO1 (centres undefined)	0.0831 (inactive)
O=C1CC(Cc2ccc(Cl)cc2)C(=O)N1c1cc(Cl)ccn1 (centres undefined)	-1.2 (inactive)
Cc1ccc(NC(=S)NC(=O)c2ccc(-c3ccccc3)cc2)cc1	1.16 (inactive)
Oc1ccc2ccccc2c1N=Nc1nccs1	111 (active)
NC(=O)N/N=C\c1cccs1	0.148 (inactive)
O=C(Nc1ccc2nccnc2c1)c1ccco1	0.0364 (inactive)
O=C(CSc1nnc(-c2c[nH]c3ccccc23)o1)c1ccccc1	0.154 (inactive)
C=CCn1c(=S)[nH]c2nc3c(cc2c1=O)COC(C)(C)C3	3.61 (active)
COC(=O)c1cc2c(N)c(C(=O)c3ccc(Cl)cc3)sc2nc1C(OC)OC	0.11 (inactive)
COc1ccc(C(=O)NNc2cc(C)nc(NNC(=O)c3ccc(OC)cc3)n2)cc1	-0.94 (inactive)
O=C(CN1CCN(C/C=C/c2ccccc2)CC1)Nc1ccc(F)cc1F	0.952 (inactive)
COc1ccccc1-n1cn[nH]c1=S	0.0347 (inactive)
CCOc1cc2[nH]c(=O)n(CCC(=O)NCc3ccc(OC)cc3)c(=O)c2cc1OCC	0.0101 (inactive)
CCN(CC)S(=O)(=O)c1cccc(-c2n[nH]c(=S)n2/N=C/c2ccc(C(=O)OC)cc2)c1	2.87 (active)
O=C(COc1ccccc1)N1CCN=C1SCc1cccc(F)c1	0.197 (inactive)
O=C(c1cc(COc2c(F)cccc2F)on1)N1CCSCC1	-0.926 (inactive)
COc1ccc(NC(=O)C2=C(C)NC(=O)NC2c2ccccc2[N+](=O)[O-])cc1 (centres undefined)	-1.15 (inactive)
COc1ccc(C(=O)NN(C)c2nc(-c3ccccc3)cc(C)c2S(C)(=O)=O)cc1	-2.92 (active)
Nc1nnnn1CC(=O)N/N=C/c1ccc(-c2cccc(Cl)c2)o1	-0.38 (inactive)
COc1ccc(N2C(=O)CNC2=S)cc1	0.069 (inactive)
c1ccc2c(c1)OCCOCCOCCO2	-0.0153 (inactive)

Structure (SMILES)	B-score of Tl+ flux slope (higher = more flux/activation; lower = inhibition)
CC(=O)N1CCC(N(C(=O)Nc2ccc(Cl)cc2)C(C)C)CC1	0.402 (inactive)
c1cncc(-c2nnc3n2C2(CCCCC2)Cc2ccccc2-3)c1	4.46 (active)
O=C(Nc1ccc(-c2nnc(-c3ccccc3)o2)cc1)c1ccc(Br)o1	1.83 (inactive)
Cc1ccc(NC(=S)NC2CCCC2)cc1	-0.0505 (inactive)
COc1ccc(Cl)cc1C(=O)NNC(=O)c1nc2nc(C)cc(C)n2n1	-1.53 (inactive)
Cc1ccc(Cc2nc(-c3cccc(C)c3)no2)cc1	-0.589 (inactive)
CC(C)CCN1NC2(CCC(C)CC2)NC1=S (centres undefined)	1.32 (inactive)
Cc1ccccc1N/N=C/c1ccc(N2CCOCC2)cc1	3.06 (active)
COc1ccccc1/C=C/C=N/n1c(-c2ccc(Cl)cc2Cl)n[nH]c1=S	11.5 (active)
O=C1COc2ccc(C(=O)COC(=O)c3cccnc3Cl)cc2N1	-0.384 (inactive)
CSc1sc(C(=O)NC(=O)NCc2cccnc2)c(C)c1-c1ccon1	-1.42 (inactive)
CC(=O)/C(=N\Nc1ccc(Cl)cc1Cl)Sc1cccc2cccnc12	20.6 (active)
COc1ccc(N(Cc2ccccc2)S(=O)(=O)c2cccc(C(=O)O)c2)cc1	-1.07 (inactive)
Cn1cnc(S(=O)(=O)Nc2ccc3c(c2)OCCO3)c1	1.1 (inactive)
O=C(NCCCN1CCOCC1)c1ccc(N2CCCC2)c([N+](=O)[O-])c1	-0.0166 (inactive)
O=C(CNCc1cccs1)Nc1cc(S(=O)(=O)N2CCCC2)ccc1Cl	-3.68 (active)
COc1ccc(C)cc1S(=O)(=O)NCCc1ccccc1	0.198 (inactive)
CSc1ncnc2sc(C)c(C)c12	8.38 (active)
Cc1cccc(NC(=S)Nc2ccc(Br)cc2)c1	0.311 (inactive)
O=C(c1ccncc1)N1CCN(c2ccc3ccccc3n2)CC1	-0.588 (inactive)
CCn1cc(C(=O)NCCCN2CCCCCC2)c(=O)c2cc(S(=O)(=O)N3CCc4ccccc4C3)ccc21	0.575 (inactive)
S=C(Cc1ccc(Cl)cc1)N1CCOCC1	0.203 (inactive)
Cc1cc(C)c2cc(CN(Cc3cccs3)Cc3nnnn3CC3CCCO3)c(=O)[nH]c2c1 (centres undefined)	-3.73 (active)
COc1ccc(Cl)cc1NC(=O)CN(C)C(=O)CNC(=O)C12CC3CC(CC(C3)C1)C2	0.0604 (inactive)
